The target in test [1] is Retinaldehyde dehydrogenase 3 (Homo sapiens) (UniProt P47895). In words: qHTS for Inhibitors of the Aldehyde Dehydrogenase Family (ALDH1A3) Primary screen (AID 2061315).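 Also: plate controls were DMSO vehicle for no effect and reference inhibitor for full effect.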
Test [2] deals with Aldehyde dehydrogenase, mitochondrial (Homo sapiens) (UniProt P05091). In words: qHTS for Inhibitors of the Aldehyde Dehydrogenase Family (ALDH2) Primary screen (AID 2061308).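 Also: plate controls were vehicle for no effect and reference inhibitor for full effect; nearly all actives have a fitted effect of over 55% in size.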
Test [3] in a line: BET inhibitor-based combinations targeting novel dependencies in MECOM-rearranged (r) AML: AML-191 cell line (AID 2202236; also: nearly all actives have a fitted effect of over 35% in size; also: potency is read from the fitted curve at half-maximal effect). The method, boiled down: (§1)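 Each compound was tested at eleven concentrations on cells seeded at 500/well. After two days' incubation, ATP-based luminescence reported viability; responses relative to DMSO and blank wells yielded AUC and cell-line-centred Z-AUC.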

Test [4] can be described thus: BET inhibitor-based combinations targeting novel dependencies in MECOM-rearranged (r) AML: AML-194 cell line (AID 2202237; also: nearly all actives have a fitted effect of over 40% in size; also: potency is read from the fitted curve at half-maximal effect). In outline: as §1
Test [5] in a line: BET inhibitor-based combinations targeting novel dependencies in MECOM-rearranged (r) AML: SET-2 cell line (AID 2202231). Also: nearly all actives have a fitted effect of over 35% in size. Also: potency is read from the fitted curve at half-maximal effect.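 As to viability: plate controls were DMSO treated cells for no effect and wells without cells for full effect.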 Particulars: SET-2 AML cells viability, CellTiter-Glo luminescence, 48 h; viability: active compounds read low, concentration not given here. In outline:
as §1

Test [6] is described as follows: BET inhibitor-based combinations targeting novel dependencies in MECOM-rearranged (r) AML: OCI-AML3 cell line (AID 2202232). Also: nearly all actives have a fitted effect of over 35% in size. Also: potency is read from the fitted curve at half-maximal effect. Particulars: Potency: OCI-AML3 viability. The method, boiled down: as §1
The nature of test [7]: BET inhibitor-based combinations targeting novel dependencies in MECOM-rearranged (r) AML: MV-4-11 cell line (AID 2202233). Also: nearly all actives have a fitted effect of over 45% in size. Also: potency is read from the fitted curve at half-maximal effect. In outline: (§2)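 First, 500 cells per well were seeded; next, drugs were pinned as 11-point doses; then plates sat 48 hr in the incubator; finally CellTiter-Glo was added and luminescence read, with AUC and Z-AUC computed.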
Test [8] can be described thus: BET inhibitor-based combinations targeting novel dependencies in MECOM-rearranged (r) AML: HNT-34 cell line (AID 2202234). Also: nearly all actives have a fitted effect of over 35% in size. Also: potency is read from the fitted curve at half-maximal effect. The method, boiled down: as §2
Test [9] is described as follows: BET inhibitor-based combinations targeting novel dependencies in MECOM-rearranged (r) AML: UCSD-AML1 cell line (AID 2202235). Also: nearly all actives have a fitted effect of over 40% in size. Also: potency is read from the fitted curve at half-maximal effect. The method, boiled down:
as §2

Test [10] concerns the target Retinaldehyde dehydrogenase 3 (Homo sapiens) (UniProt P47895). In words: qHTS for Inhibitors of the Aldehyde Dehydrogenase Family (ALDH1A3) Confirmatory screens (AID 2061311). Also: potency is read from the fitted curve at half-maximal effect; nearly all actives have a fitted effect of over 60% in size. Background: qHTS replaces the single test concentration by a dilution series.
Test [11] addresses Aldehyde dehydrogenase 1A1 (Homo sapiens) (UniProt P00352). In words: qHTS for Inhibitors of the Aldehyde Dehydrogenase Family (ALDH1A1) Confirmatory screens (AID 2061316). Also: potency is read from the fitted curve at half-maximal effect; nearly all actives have a fitted effect of over 65% in size.

Inconclusive results are not listed. Unmarked numbers belong to inactive results. Calls of active or inactive are those of the source. Calls follow the shape of the dose curve; as a rule, active = well fitted curve in the direction sought with a large enough effect; inconclusive = small, poorly fitted or top-dose-only effect, or another doubt; inactive = no such curve, though single readings can be large; an effect the other way counts as inactive or inconclusive.

Turning to `C=C1[C@@H](C)[C@H]2[C@H](Cc3ccccc3)NC(=O)[C@]23OC(=O)/C=C/C(=O)CCC[C@@H](C)C/C=C/[C@H]3[C@@H]1O`, the Potency entry in test [1] was “inactive”.
`C[C@]12CC[C@H](O)CC1=CC[C@@H]1[C@@H]2CC[C@]2(C)C(=O)CC[C@@H]12`: the Potency result in test [2], in test [1], in [3] and in [4] was “inactive” throughout.
As for `CN1C(=O)[C@]23CC4C(C)(C)[C@@]5(C[C@@]41CN2CC[C@@]3(C)O)C(=O)Nc1c5ccc2c1OC=CC(C)(C)O2` (some centres not stated), the Potency entry in test [1] is “inactive”.
As to `Cc1ccccc1C(C(=O)NC1CCCCC1)N(C(=O)Cn1ccnc1C)c1cccc(F)c1` (configuration not stated), the Potency result in test [2] and in [1] was “inactive” in each case.
Consider `C/C=C(\C)C(=O)O[C@H]1CC2C(=C1C)[C@H]1OC(=O)[C@](C)(O)[C@]1(O)[C@H](OC(=O)CCC)C[C@@]2(C)OC(C)=O` (some centres not stated), for which the Potency entry in test [2] and in test [1] was “inactive” in each case.
A word on the viability: it is a read-out of living cells in per cent, often relative to untreated cells. For the compound `N#CC(O[C@@H]1O[C@H](CO[C@@H]2O[C@H](CO)[C@@H](O)[C@H](O)[C@H]2O)[C@@H](O)[C@H](O)[C@H]1O)c1ccccc1` (some centres not stated), the viability in test [5] was 93.9%. In addition, the Potency entry in [6], in test [7] and in [8] was “inactive” throughout.
`C/C1=C/C[C@@H](/C(C)=C/c2csc(C)n2)OC(=O)C[C@H](O)C(C)(C)C(=O)[C@H](C)[C@@H](O)[C@@H](C)CCC1`: the Potency in test [5] is 93.4 nM (active); in test [6], 59 nM (active); in test [7], 148 nM (active); in [9] it was 118 nM (active); in test [3] it was 83.3 nM (active); in [4], 93.4 nM (active).
Consider `C#CCN(C)[C@H](C)Cc1ccccc1`, for which the viability in [5] is 96.9%. For the same compound, the Potency result in test [6], in test [7], in [8] and in test [3] was “inactive” each time.
Consider `CC1(C)CC[C@]2(NC(=O)C(C)(F)F)CC[C@]3(C)[C@H](C(=O)C=C4[C@@]5(C)C=C(C#N)C(=O)C(C)(C)[C@@H]5CC[C@]43C)[C@@H]2C1`, for which the Potency in [5] is 1660 nM (active); in test [6], 1480 nM (active); in test [7], 1180 nM (active); in test [8], 1660 nM (active); in test [9], 1320 nM (active); in [3] it was 1860 nM (active). Moreover, the Potency in test [4] was 1860 nM (active).
For `CO[C@H]1[C@@H](O)[C@@H](C)O[C@@H](O[C@@H]2C=C3C(OC(C)=O)CC4(O)C(CC[C@]5(C)[C@@H](C6=CC(=O)OC6)CC[C@]45O)[C@@]3(C)CC2)[C@@H]1O` (some centres not stated), the Potency result in test [2] and in [1] was “inactive” throughout.
For the compound `CC(=O)OC[C@H]1O[C@@H]([S-])[C@H](OC(C)=O)[C@@H](OC(C)=O)[C@@H]1OC(C)=O.CC[PH+](CC)CC.[Au]`, the Potency was 1180 nM (active) in test [5]; 296 nM (active) in test [6]; 235 nM (active) in [7]; 833 nM (active) in test [8]; 934 nM (active) in [9]; 2950 nM (active) in test [4].
As to `O=C(O)c1ccc(O)c2ncc(N3CCCNCC3)cc12`, the Potency result in test [1] is “inactive”.
For the compound `COc1cccc(CNc2ccc(S(=O)(=O)Nc3nc(C)c(C)s3)cc2)c1O`, the Potency is 12700 nM (active) in [10] and 10100 nM (active) in test [11].
`O=C(O)CNC(=O)C1C(=O)N(C2CCCCC2)C(=O)N(C2CCCCC2)C1=O`: the viability in [5] was 114%. Moreover, the Potency result in test [6], in test [7], in test [8], in [9] and in test [4] was “inactive” in each case.
With `CO[C@H]1CCC(O[C@H]2C[C@H]([C@]3(C)CC[C@]4(C[C@H](O)[C@@H](C)[C@@H]([C@@H](C)/C=C(\C)C(=O)[C@H](C)C[C@H](C)C(=O)O)O4)O3)O[C@]3(O[C@@H]([C@H]4O[C@@](O)(CO)[C@H](C)C[C@@H]4C)C[C@@H]3C)[C@@H]2C)O[C@@H]1C` (some centres not stated), the Potency in [5] was 1480 nM (active); in test [6], 235 nM (active); in test [7], 372 nM (active); in test [8], 148 nM (active); in test [9] it was 2630 nM (active); in test [3], 1660 nM (active).
With `CC(=O)O[C@@]12CO[C@@H]1C[C@H](O)[C@@]1(C)C(=O)[C@H](O)C3=C(C)[C@@H](O)C[C@@](O)([C@@H](OC(=O)c4ccccc4)[C@H]21)C3(C)C`, in test [5], the viability was 103%.
With `COc1ccc(CCNCc2ccc(OC)c3ccccc23)cc1`, the Potency entry in test [2] and in test [1] was “inactive” each time.
For `C[C@H]1CC[C@@H]2[C@@H](C)[C@H]3[C@H](C[C@H]4[C@@H]5CC=C6CC(O[C@@H]7O[C@H](CO)[C@@H](O)[C@H](O[C@@H]8O[C@H](CO)[C@@H](O)[C@H](O)[C@H]8O)[C@@H]7O[C@@H]7O[C@@H](C)[C@H](O)[C@@H](O)[C@H]7O)CC[C@]6(C)[C@H]5CC[C@]34C)N2C1` (some centres not stated), the Potency entry in [2] and in [1] was “inactive” each time.
Regarding `C[C@H]1CCC/C=C/C2C[C@H](O)C[C@H]2[C@H](O)/C=C/C(=O)O1` (some centres not stated), the Potency entry in test [2] and in test [1] was “inactive” throughout. Also, the Potency in [5] is 332 nM (active); in [8], 296 nM (active); in test [9], 209 nM (active); in test [3], 332 nM (active); in [4], 372 nM (active).
Take `CN1C(=O)[C@@H](NC(=O)[C@H](CCC(F)(F)F)[C@H](CCC(F)(F)F)C(N)=O)N=C(c2ccccc2)c2ccccc21`: the viability in test [5] is 114%. Also, the Potency result in [6], in [7], in test [8] and in test [9] was “inactive” each time.

The values are drawn from PubChem BioAssay (NCATS).
